Potency data for seven compounds are collected here from PubChem BioAssay AID652180 (National Center for Advancing Translational Sciences (NCATS), 2013).

Records with an inconclusive call do not appear. Activity calls are given as the source filed them. Calls follow the shape of the dose curve; as a rule, active = well fitted inhibition curve with a large enough effect; inconclusive = small, poorly fitted or top-dose-only effect; inactive = no such curve, though single readings can be large or run the other way.

The test is described as follows: qHTS Assay for Lipid Storage Modulators: 3T3L1 Assay against Probe and Analogs. The note with it: 3T3-L1 lipid droplets, BODIPY imaging, oleic acid, 18-24 h; series mostly up to 46.1 µM. From the text:
Storing lipids as a reservoir for energy or the anabolism of elementary metabolites is a common feature of probably all cells and is conserved from bacteria to humans. The universal cellular lipid storage organelle is the so-called lipid storage droplet (LD). Although ubiquitous, LDs share a simple structure composed of a hydrophobic core that harbors the storage lipids, which is shielded by a droplet-specific phospholipid monolayer to which proteins are attached. The current model of LD biogenesis involves an incorporation of the lipid core into the membrane leaflets of the endoplasmic reticulum (ER) followed by a subsequent budding-like maturation of a LD, which ultimately pinches off. Once released, LD volume can increase by localized lipogenesis or fusion of existing droplets. Storage lipids are re-mobilized enzymatically by lipase activity. Lipase regulation in the adipocyte is heavily studied and involves multiple components including catecholamine signaling, the LD-associated proteins Perilipin and comparative gene identification-58 (CGI-58) and at least two lipases named hormone sensitive lipase (HSL) and adipocyte triglyceride lipase (ATGL). LD regulation outside of the adipocyte is poorly understood and only few components are known. However, there is an urgent need to learn more about ectopic fat depots as mislocalized storage of lipids, for example in the liver or muscle, is an eminent health problem associated with insulin resistance or the metabolic syndrome. We developed a laser-scanning cytometer assay to enable 1,536-well screening and combined the results of the small molecules screen with an RNAi database based on lipid storage. In this assay we tested analogs of the probe against a mammalian cell line (3T3L1), to see if these small molecules could disrupt lipid storage. NIH Molecular Libraries Probe Production Centers Network [MLPCN] NIH Chemical Genomics Center [NCGC] MLPCN Grant: MH085686 Assay Submitter (PI): Mathias Beller, Max-Planck-Institut fur Biophysikalische Chemie
3T3L1 cells were obtained from ATCC (CL-173). 4 uL of cells at 1.25 X 105 cell/mL were dispensed into 1536 well Poly-D-Lysine coated black with clear bottom imaging plates (Corning, #7356) to obtain 500 cells/well, and cultured at 37 °C, 95% humidity, and 5% CO2 overnight. The culture medium used was OPTI-MEM containing 5% fetal bovine serum (FBS). Triacsin C (Sigma-Aldrich T-4540), an inhibitor of long-chain fatty acyl CoA synthetase that blocks synthesis of triglycerides, was used as a positive control for lipid under-storage. A total of 23 nL of compounds dissolved in DMSO at different concentrations were transferred to the assay plates using a Kalypsys 1536-pin tool, the final DMSO concentration was 0.46%. One microliter of oleic acid at 400 uM (Calbiochem, #4954) was added to induce lipid droplet formation in the cells, and the plates were lidded. After 18-24 hours of incubation at 37 °C, 95% humidity, and 5% CO2, cells were fixed (8 % paraformaldehyde in PBS, 30 min, room temperature), washed three times with PBS, then stained for lipid droplet and nucleus using 4uL of PBS solution containing BODIPY lipid dye 493/503 (1:2000 dilution, Life Technologies, #3922) and Hoechst 33342 (1:1000, Life Technologies, #H3570) with Washer dispenser EL406(Biotek). Images were acquired using InCell 2000 (GE). Number of cells, number of lipids and sizes of lipids were analysis using GE Investigator software.
On to `CCOc1ccc(CCNC(=O)c2cc3ccccc3n2Cc2ccccn2)cc1OCC`, for which the Potency is 46.9 nM (active).
The value for `CCOc1ccc(CCNC(=O)c2cc3cnccc3n2Cc2cccc(C)n2)cc1OCC` was “inactive”; that for `CCOc1ccc(CCNC(=O)c2cc3ncccc3n2Cc2cccc(C)n2)cc1OCC` was “inactive”; that for `CCOc1ccc(CCNC(=O)c2ccccc2)cc1OCC` was 2350 nM (active).
Take `CCOc1ccc(CCNC(=O)c2cc3sccc3n2Cc2ccc(F)cc2F)cc1OCC`: the Potency is 23.5 nM (active).
The value for `CCOc1ccc(CCNC(=O)c2cc3ccncc3n2Cc2cccc(C)n2)cc1OCC` was “inactive”; that for `CCOc1ccc(CCNC(=O)c2ccc(Oc3ccccc3)cc2)cc1OCC` was 246 nM (active).
